Test results published in PubChem BioAssay (NCI).
The panel holds about 83,000 compounds, 20% with a hit somewhere; the sample as a whole holds those more often.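 Each cell line was grown in a 96-well plate and treated with one concentration of compound for 48 hours. Values below 10 were considered active.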 A number with no mark means an inactive call. Activity calls are given as the source filed them.

Legend:
Experiment in all cases: NCI-60 one-dose screen, 48 h (100 = growth as untreated, 0 = no growth, -100 = all killed)
Conditions in all cases: 10 µM unless noted
[1] = tested on: NCI-H23 lung
[2] = tested on: NCI-H226 lung
[3] = tested on: NCI-H322M lung
[4] = tested on: HOP-62 NSCLC
[5] = tested on: NCI-H460 lung
[6] = tested on: HOP-92 NSCLC
[7] = tested on: NCI-H522 lung
[8] = tested on: A549/ATCC NSCLC
[9] = tested on: 786-0 renal
[10] = tested on: COLO 205 colon

SMILES: CCOC(=O)c1c(NC(=O)c2cccc(C(F)(F)F)c2)sc2c(CN3CCN(C)CC3)c(O)ccc12
- growth [1]: 53.4%
- growth [2]: 83.8%
- growth [3]: 8.01% (active)
- growth [4]: 38.8%
- growth [5]: -64.4% (active)
- growth [6]: 30.7%
- growth [7]: -14.4% (active)
- growth [8]: 32%
- growth [9]: -83.6% (active)
- growth [10]: -55.1% (active)

SMILES: O=C(Nc1ccc(-c2nc(-c3cccc(O)c3)c(-c3ccnc(Br)c3)[nH]2)cc1)c1ccccc1
- growth [1]: 10.5%
- growth [2]: 51.4%
- growth [3]: 37.3%
- growth [4]: 2.99% (active)
- growth [5]: 11.1%
- growth [6]: 6.58% (active)
- growth [7]: 11.3%
- growth [8]: 25.9%
- growth [9]: -10.2% (active)
- growth [10]: 21%

SMILES: CC1CCc2c(sc3nc(SCC(=O)N/N=C/c4cccc(O)c4O)n(-c4ccccc4)c(=O)c23)C1 (stereo not given)
- growth [1]: 88%
- growth [2]: 87.4%
- growth [3]: 96.8%
- growth [4]: 71.2%
- growth [5]: 88.4%
- growth [6]: 45.4%
- growth [7]: 83.1%
- growth [8]: 86.2%
- growth [9]: 99.7%
- growth [10]: 110%

SMILES: O=C1c2c(c3c4cc(Br)ccc4[nH]c3c3ccc4ccccc4c23)C(=O)N1CCN1CCCCC1
- growth [1]: 37.8%
- growth [2]: 69.2%
- growth [3]: 78%
- growth [4]: 33.8%
- growth [5]: -67.7% (active)
- growth [6]: 51.3%
- growth [7]: 68%
- growth [8]: 7.63% (active)
- growth [9]: -84.2% (active)
- growth [10]: 61.7%

SMILES: Nc1nc(N)c2c(n1)NC(c1ccc(Cl)cc1)CC(c1ccc(Nc3nc(NCCO)nc(Nc4ccc(Cl)cc4)n3)cc1)=N2 (stereo not given)
- growth [1]: 33%
- growth [2]: 81.8%
- growth [3]: 55.6%
- growth [4]: -63.7% (active)
- growth [5]: -57.2% (active)
- growth [6]: 67.4%
- growth [7]: 25.2%
- growth [8]: 52%
- growth [9]: 28%
- growth [10]: 67.4%

SMILES: Nc1c(C(=O)c2ccccc2)sc2nc(-c3cnccn3)cc(-c3cccs3)c12
- growth [1]: 104%
- growth [2]: 95.8%
- growth [3]: 100%
- growth [4]: 97.6%
- growth [5]: 103%
- growth [6]: 106%
- growth [7]: 96.8%
- growth [8]: 102%
- growth [9]: 106%
- growth [10]: 108%

SMILES: NC(N)=NS(=O)(=O)c1ccc(N=NC2C(=O)NN(c3ccccc3)C2=O)cc1 (stereo not given)
- growth [1]: 93.5%
- growth [2]: 85.6%
- growth [3]: 101%
- growth [4]: 110%
- growth [5]: 101%
- growth [6]: 68.9%
- growth [7]: 104%
- growth [8]: 104%
- growth [9]: 100%
- growth [10]: 113%

SMILES: Oc1ccc(CSc2nnc(-c3cnccn3)n2-c2ccccc2)c2cccnc12
- growth [1]: 26.9%
- growth [2]: 30%
- growth [3]: 31.2%
- growth [4]: 22.1%
- growth [5]: 10.4%
- growth [6]: -3.39% (active)
- growth [7]: 2.33% (active)
- growth [8]: 29.5%
- growth [9]: 35.1%
- growth [10]: 103%

SMILES: COc1ccc(CCN2C(=O)/C(=C/c3nc(CO)cs3)SC2=S)cc1
- growth [1]: 86.7%
- growth [2]: 101%
- growth [3]: 95.7%
- growth [4]: 82.8%
- growth [5]: 102%
- growth [6]: 27.7%
- growth [7]: 35.9%
- growth [8]: 95.3%
- growth [9]: 27.9%
- growth [10]: 102%

SMILES: CN1CCN(c2ccc(NC(=O)Nc3ccc4c(ccn4-c4cccc(C(N)=O)n4)c3)cc2C(F)(F)F)CC1
- growth [1]: 72.5%
- growth [2]: 83.6%
- growth [3]: 58.3%
- growth [4]: 63.2%
- growth [5]: 87.2%
- growth [6]: 119%
- growth [7]: 71.6%
- growth [8]: 51.8%
- growth [9]: 6.16% (active)
- growth [10]: 44.4%

SMILES: COc1ccc([C@H]2[C@H](O)C(=O)N2c2cc(OC)c(OC)c(OC)c2)cc1
- growth [1]: 12.6%
- growth [2]: 19.5%
- growth [3]: 47.9%
- growth [4]: 26.2%
- growth [5]: 3.39% (active)
- growth [6]: -4.93% (active)
- growth [7]: -20.8% (active)
- growth [8]: 21.6%
- growth [9]: 19.5%
- growth [10]: -74.6% (active)

SMILES: CC(C)Sc1nc(NC2CC2)c(C#N)c(-c2ccccc2)n1
- growth [1]: 67.5%
- growth [2]: 69.8%
- growth [3]: 67.6%
- growth [4]: 71.5%
- growth [5]: 54.5%
- growth [6]: 76.1%
- growth [7]: 89.2%
- growth [8]: 62.9%
- growth [9]: 35%
- growth [10]: 79.6%

SMILES: Nc1nc(N)c2c(n1)NC(c1ccccc1)CC(c1ccc(Nc3nc(NCCO)nc(Nc4ccc(Cl)cc4)n3)cc1)=N2 (stereo not given)
- growth [1]: 41.2%
- growth [2]: 91.9%
- growth [3]: 63.2%
- growth [4]: -69.6% (active)
- growth [5]: -80.3% (active)
- growth [6]: -79.1% (active)
- growth [7]: 41%
- growth [8]: 75.7%
- growth [9]: -86% (active)
- growth [10]: 80.8%
